# Assay results: the supplement of paper PMC8728848
# Only a selection was taken, and the strongest signals are over-represented in it overall.
# B1: PfulAvr4 (Pseudocercospora fuligena) (protein)
# chain: HHHHHHDYKDDDDKTYVQDKTPAFVCPAADIKTTKCLGPKDCLYPSPKTCNGYIQCSPADDSYLTGIIHEMPCPSGLLWNDNKKWCDWPENTTCGLVKSAGATEVDATKQGPTPGKYHG
# Legend:
# Assay in all cases: glycan array binding signal (z-score within array); higher = stronger binding
# Conditions in all cases: glycan notation: IUPAC condensed, linker removed
# [1] = target: Gal(b1-4)GlcNAc(b1-3)[GlcNAc(b1-6)]Gal(b1-4)GlcNAc
# How it was run: (§1)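 Columns mapping to the same glycan were averaged after glycan names were converted to IUPAC-condensed notation. The data come from 3228 arrays in the Consortium for Functional Glycomics database, limited to those with an available protein sequence. Binding is reported as a within-array Z-score averaged across arrays of one protein sequence and across linkers.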
# Gal(b1-6)Gal = target: Gal(b1-6)Gal
# How it was run: as §1
# Gal3S6S(b1-4)GlcNAc = target: Gal3S6S(b1-4)GlcNAc
# How it was run: as §1
# Gal6S(b1-4)GlcNAc = target: Gal6S(b1-4)GlcNAc
# How it was run: as §1
# [2] = target: GalNAc(b1-4)GlcNAc(b1-3)GalNAc(b1-4)GlcNAc
# How it was run: as §1
# [3] = target: GalNAc3S(b1-4)[Fuc(a1-3)]GlcNAc
# How it was run: as §1
# [4] = target: GlcNAc(a1-3)Gal(b1-4)GlcNAc
# How it was run: as §1
# [5] = target: GlcNAc(a1-4)Gal(b1-4)GlcNAc(b1-3)Gal(b1-4)GlcNAc(b1-3)Gal(b1-4)GlcNAc
# How it was run: as §1
# [6] = target: GlcNAc(b1-2)[GlcNAc(b1-4)]Man(a1-3)[GlcNAc(b1-2)Man(a1-6)]Man(b1-4)GlcNAc(b1-4)GlcNAc
# How it was run: as §1
# [7] = target: GlcNAc(b1-3)Gal(b1-4)GlcNAc(b1-3)Gal(b1-4)GlcNAc(b1-2)[GlcNAc(b1-3)Gal(b1-4)GlcNAc(b1-3)Gal(b1-4)GlcNAc(b1-6)]Man(a1-6)[GlcNAc(b1-3)Gal(b1-4)GlcNAc(b1-3)Gal(b1-4)GlcNAc(b1-2)Man(a1-3)]Man(b1-4)GlcNAc(b1-4)[Fuc(a1-6)]GlcNAc
# How it was run: as §1
# [8] = target: GlcNAc(b1-3)Gal(b1-4)GlcNAc(b1-3)Gal(b1-4)GlcNAc(b1-3)Gal(b1-4)GlcNAc(b1-2)[GlcNAc(b1-3)Gal(b1-4)GlcNAc(b1-3)Gal(b1-4)GlcNAc(b1-3)Gal(b1-4)GlcNAc(b1-6)]Man(a1-6)[GlcNAc(b1-3)Gal(b1-4)GlcNAc(b1-3)Gal(b1-4)GlcNAc(b1-3)Gal(b1-4)GlcNAc(b1-2)Man(a1-3)]Man(b1-4)GlcNAc(b1-4)[Fuc(a1-6)]GlcNAc
# How it was run: as §1
# GlcNAc(b1-3)Man = target: GlcNAc(b1-3)Man
# How it was run: as §1
# [9] = target: GlcNAc(b1-3)[GlcNAc(b1-4)][GlcNAc(b1-6)]GlcNAc
# How it was run: as §1
# [10] = target: GlcNAc(b1-4)GlcNAc(b1-4)GlcNAc(b1-4)GlcNAc(b1-4)GlcNAc(b1-4)GlcNAc
# How it was run: as §1
# Kdn(a2-3)Gal(b1-4)Glc = target: Kdn(a2-3)Gal(b1-4)Glc
# How it was run: as §1
# Kdn(a2-6)Gal(b1-4)GlcNAc = target: Kdn(a2-6)Gal(b1-4)GlcNAc
# How it was run: as §1
# [11] = target: Man(a1-3)[Man(a1-6)]Man(a1-6)[Man(a1-2)Man(a1-3)]Man(b1-4)GlcNAc(b1-4)GlcNAc
# How it was run: as §1
# [12] = target: Man(a1-3)[Man(a1-6)]Man(a1-6)[Man(a1-3)]Man
# How it was run: as §1
# [13] = target: Man(a1-3)[Man(a1-6)]Man(a1-6)[Man(a1-3)]Man(b1-4)GlcNAc(b1-4)GlcNAc
# How it was run: as §1
# [14] = target: Man(a1-3)[Man(a1-6)]Man(b1-4)GlcNAc(b1-4)[Fuc(a1-6)]GlcNAc
# How it was run: as §1
# Man(a1-6)Man = target: Man(a1-6)Man
# How it was run: as §1
# [15] = target: Neu5Ac(a2-3)Gal(b1-3)GlcNAc(b1-2)Man(a1-3)[Neu5Ac(a2-3)Gal(b1-3)GlcNAc(b1-2)Man(a1-6)]Man(b1-4)GlcNAc(b1-4)GlcNAc
# How it was run: as §1
# [16] = target: Neu5Ac(a2-3)Gal(b1-3)GlcNAc(b1-6)GalNAc
# How it was run: as §1
# [17] = target: Neu5Ac(a2-3)[Neu5Ac(a2-6)]GalNAc
# How it was run: as §1
# [18] = target: Neu5Ac(a2-6)Gal(b1-4)GlcNAc(b1-2)Man(a1-3)[Gal(b1-4)GlcNAc(b1-2)Man(a1-6)]Man(b1-4)GlcNAc(b1-4)GlcNAc
# How it was run: as §1
# [19] = target: Neu5Ac(a2-6)Gal(b1-4)GlcNAc(b1-2)Man(a1-3)[Man(a1-6)]Man(b1-4)GlcNAc(b1-4)GlcNAc
# How it was run: as §1
# [20] = target: Neu5Ac(a2-8)Neu5Ac(a2-3)Gal(b1-4)Glc
# How it was run: as §1
# [21] = target: Neu5Ac(a2-8)Neu5Ac(a2-8)Neu5Ac(a2-3)[GalNAc(b1-4)]Gal(b1-4)Glc
# How it was run: as §1
# [22] = target: Neu5Gc(a2-3)Gal(b1-3)GlcNAc
# How it was run: as §1
binder,measurement,setting,value
B1,glycan array binding signal (z-score),[1],1.21
same,glycan array binding signal (z-score),Gal(b1-6)Gal,-0.156
same,glycan array binding signal (z-score),Gal3S6S(b1-4)GlcNAc,0.034
same,glycan array binding signal (z-score),Gal6S(b1-4)GlcNAc,-0.128
same,glycan array binding signal (z-score),[2],-0.127
same,glycan array binding signal (z-score),[3],-0.134
same,glycan array binding signal (z-score),[4],-0.093
same,glycan array binding signal (z-score),[5],-0.059
same,glycan array binding signal (z-score),[6],-0.053
same,glycan array binding signal (z-score),[7],-0.049
same,glycan array binding signal (z-score),[8],-0.07
same,glycan array binding signal (z-score),GlcNAc(b1-3)Man,0.804
same,glycan array binding signal (z-score),[9],-0.124
same,glycan array binding signal (z-score),[10],23.3
same,glycan array binding signal (z-score),Kdn(a2-3)Gal(b1-4)Glc,0.189
same,glycan array binding signal (z-score),Kdn(a2-6)Gal(b1-4)GlcNAc,0.004
same,glycan array binding signal (z-score),[11],0.011
same,glycan array binding signal (z-score),[12],-0.076
same,glycan array binding signal (z-score),[13],-0.097
same,glycan array binding signal (z-score),[14],-0.095
same,glycan array binding signal (z-score),Man(a1-6)Man,-0.118
same,glycan array binding signal (z-score),[15],1.27
same,glycan array binding signal (z-score),[16],-0.082
same,glycan array binding signal (z-score),[17],-0.131
same,glycan array binding signal (z-score),[18],3.32
same,glycan array binding signal (z-score),[19],-0.088
same,glycan array binding signal (z-score),[20],-0.074
same,glycan array binding signal (z-score),[21],-0.132
same,glycan array binding signal (z-score),[22],-0.161
